About 6,100 (1.1%) of roughly 580,000 compounds were called active. A call without a number means that no potency is given here. Not shown: some 15% with an inconclusive outcome. The call rests on the fitted dose curve; in most records, active means well fitted inhibition curve with a large enough effect; inconclusive means small, poorly fitted or top-dose-only effect, or another doubt; inactive means no such curve, though single readings can be large or run the other way. This excerpt belongs to a sample that is enriched for actives.
Potency means the concentration at half of the fitted maximal effect.

Sequence of Polyunsaturated fatty acid lipoxygenase ALOX12 (Homo sapiens) (P18054 whole entry, looked up): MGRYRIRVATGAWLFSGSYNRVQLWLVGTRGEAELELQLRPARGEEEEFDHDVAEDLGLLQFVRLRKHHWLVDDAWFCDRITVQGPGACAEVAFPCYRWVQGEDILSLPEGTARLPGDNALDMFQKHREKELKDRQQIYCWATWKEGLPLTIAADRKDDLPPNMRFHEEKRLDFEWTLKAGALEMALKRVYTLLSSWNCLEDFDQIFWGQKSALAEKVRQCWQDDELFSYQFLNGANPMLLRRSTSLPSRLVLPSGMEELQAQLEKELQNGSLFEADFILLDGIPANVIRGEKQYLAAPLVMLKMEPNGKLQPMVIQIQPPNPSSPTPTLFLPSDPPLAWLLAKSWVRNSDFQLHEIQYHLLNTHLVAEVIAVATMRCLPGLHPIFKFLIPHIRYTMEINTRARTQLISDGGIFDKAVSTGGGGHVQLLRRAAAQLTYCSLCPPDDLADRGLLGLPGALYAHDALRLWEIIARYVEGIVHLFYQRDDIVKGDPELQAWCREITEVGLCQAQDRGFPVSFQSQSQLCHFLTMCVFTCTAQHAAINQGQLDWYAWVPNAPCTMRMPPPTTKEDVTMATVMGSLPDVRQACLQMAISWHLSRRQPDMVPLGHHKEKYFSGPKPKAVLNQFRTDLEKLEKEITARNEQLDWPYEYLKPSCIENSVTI

This assay has as its target Polyunsaturated fatty acid lipoxygenase ALOX12 (Homo sapiens) (UniProt P18054). Briefly: Primary qHTS assay for inhibitors of human arachidonate 12S-lipoxygenase (ALOX12): Round 2. The following applies: purified 12hLO, xylenol orange hydroperoxide absorbance; series mostly up to 108 µM. The text has this: Assay Provider: Theodore R. Holman Ph.D. University of California, Santa Cruz, California Human lipoxygenase 12hLO is a member of the closely related lipoxygenase family of enzymes which catalyze the site-specific oxidation of arachidonic acid to various hormone precursor molecules and as such is a candidate for drug development in a variety of disease areas, such as cancer and inflammation. Inhibition of 12hLO activity was screened by utilizing arachidonic acid as a substrate. The extent of hydroperoxide product formation was measured by a secondary chromogenic reaction in which xylenol orange (XO, Sigma-Aldrich, cat. number 39,818-7) reacts with the ferric ions produced from the reaction between the hydroperoxide and ferrous ions. The Fe (III)-XO complex is characterized with red-shifted absorbance at 560 nm. A purified preparation of human 12hLO was supplied by Dr. Holman laboratory, University of California, Santa Cruz.
PROTOCOL TABLE SEQUENCE No. (e.g., 1, 2, 3, etc.); […] (e.g., Cells, Incubation, Reagent, etc.); VALUE; DESCRIPTION 1; Enzyme; 3 uL; 150 nM 12hLO enzyme solution dispensed in 1536-well Greiner black, clear bottom plates. 2; Compound; 23 nL; compounds and controls were added. 3; Incubate; 15 min; room temperature. 4; Substrate; 1 uL; 40 uM arachidonic acid (final concentration). 5; Incubate; 30 min; room temperature. 6; Reagent; 4 uL; Fe-XO solution was added to each well. 7; Incubation; 30 min; room temperature 8; Detector; absorbance; Read 1 at 405 nm absorbance using ViewLux (Perkin-Elmer) CCD imager. 9; Detector; absorbance; Read 2 at 573 nm absorbance using ViewLux (Perkin-Elmer) CCD imager. NOTES (numbers refer to sequence above) 1; 150 nM 12hLO (final concentration) in buffer solution (25 mM Hepes, 0.01% Triton X-100, pH 7.0) was dispensed in columns 1, 2, 5-48. Column 1 is neutral (100% activity). Buffer only was dispensed in columns 3 and 4 as no enzyme negative controls. The plates were covered with metal lids with gas-exchange holes. 2; Compounds were pin transferred via a Kalypsys Pin Tool (Wako USA) in column 5-48. Control compound was transferred in column 2, titration of nordihydroguaiaretic acid (NDGA, Sigma-Aldrich, N5023) with top concentration of 20 mM in DMSO then 1:3 dilution in duplicate. Dilution factor of 23 nL into 4 uL final assay volume. 3; Covered assay plates were incubated for 15 min at room temperature. 4; Substrate was added to start the reaction; 40 uM arachidonic acid (Sigma-Aldrich, St. Louis, MO) was dispensed throughout the plate. 6; Chromogenic detection reagent solution (divalent iron/xylenol orange, Fe-XO) was added to each well: 200 uM xylenol orange, 300 uM ferrous ammonium sulfate prepared freshly in 50 mM sulfuric acid. 8, 9; Two absorbance readouts were obtained at 405 nm and at 573 nm using a ViewLux high-throughput CCD plate imager (Perkin-Elmer). The 573 to 405 (Read 2 / Read 1) absorbance ratio was used to compute reaction progress.
(In general: In qHTS, concentration-response curves come from the screen itself.)
Regarding `O=c1[nH]c(CCl)nc2cc(-c3ccc(Cl)cc3)sc12`, the Potency result was “inactive”.

Consider `CCNC(=O)C1CCCN1S(=O)(=O)c1ccc(Br)s1` (configuration not stated), for which the Potency entry was “inactive”. With `O=C(Cc1ccc(Cl)cc1)NN=C1CCC(c2ccccc2)CC1` (configuration not stated), the Potency entry is “inactive”. Consider `CCc1nnc(NC(=O)COc2ccc3c(C)cc(=O)oc3c2)s1`, for which the Potency result was “inactive”. With `COc1cc(C2/C(=C(\O)c3ccc4c(c3)CC(C)O4)C(=O)C(=O)N2c2nnc(C)s2)cc(OC)c1OC` (configuration not stated), the Potency entry was “inactive”. Consider `CC(C)Cn1nc(C(=O)OCC(=O)Nc2ccc(OC(F)(F)F)cc2)c2ccccc2c1=O`, for which the Potency entry was “inactive”. With `COc1cccc(CN2C[C@@H](F)[C@@H](OCc3nc4ccccc4n3C)C2)n1`, the Potency entry is “inactive”.

Take `O=C(Cc1cccc(F)c1)NC1CCC(c2ccccc2)CC1` (configuration not stated): the Potency result was “inactive”. With `COc1c(O)cc2oc(-c3ccc(O)c(O)c3)cc(=O)c2c1O`, the Potency was 31.6 µM (active). With `CSc1ccccc1NC(=O)Cc1ccc(Br)cc1`, the Potency entry was “inactive”. Under `CCc1ccc(C=C2SC(=S)NC2=O)cc1` stands 10.9 µM (active).

Consider `Cc1cc(C)c2oc(C(=O)Nc3ccc(S(=O)(=O)N4CCCCCC4)cc3)cc(=O)c2c1`, for which the Potency result is “inactive”.

For the molecule `Cc1nc2nc(CC(=O)NCc3ccccc3)nn2c(C)c1Cc1ccc(Cl)cc1`, the Potency result is “inactive”. As to `Cc1c(C(=O)N2CCOC(C)C2)cnn1-c1ccc(F)cc1` (configuration not stated), the Potency entry was “inactive”. `COc1ccc(-c2nc3ccccc3n2CCC(C)C)cc1OC`: the Potency result is “inactive”. As to `Cc1cc(C)nc(NS(=O)(=O)c2ccc(N/C=C\C(=O)c3cccs3)cc2)n1`, the Potency result was “inactive”. `Cc1cc(C)c(NS(=O)(=O)c2ccc(S(=O)(=O)N3CCCC3)cc2)c(C(=O)O)c1`: the Potency was 39.8 µM (active). Take `S=c1[nH]nc2c3c4c(sc3ncn12)CCCC4`: the Potency was 0.562 µM (active).

Regarding `CC1(C)CC(=O)C2=C(C1)OC(N)=C(C#N)C2c1cccnc1` (configuration not stated), the Potency entry was “inactive”. For the molecule `OC(CNCCc1ccc(Cl)cc1Cl)COc1ccccc1` (configuration not stated), the Potency is 12.6 µM (active).

On to `Cc1ccccc1NC(=O)CSc1nnc(C)n1-n1cccc1`, for which the Potency entry was “inactive”. Consider `Cc1nc2cnc(N3CCNCC3)nc2n(CCc2ccccc2)c1=O`, for which the Potency entry is “inactive”. Take `CCCCCCCOc1ccc(C(=O)Oc2cncc(Cl)c2)cc1`: the Potency result was “inactive”. On to `C=CCNC(=O)CSc1nc(-c2ccccc2)c(-c2ccccc2)o1`, for which the Potency result is “inactive”.

As for `CN(C)c1ccc(NC(=O)Cn2cnc3c2c(=O)n(C)c(=O)n3C)cc1`, the Potency entry was “inactive”. As for `Cc1cc(NC(=O)CCN2CCN(Cc3ccccc3)CC2)ccc1Br`, the Potency was 3.16 µM (active). The result for `CCC1c2nccn2CCCN1C(=O)c1ccc(Cn2cncn2)o1` (configuration not stated) reads “inactive”; that for `O=C(Nc1cccc(Cl)c1)c1csnn1`, “inactive”; that for `CN(C)S(=O)(=O)c1ccc(C(=O)NCCN=C2NS(=O)(=O)c3ccccc32)cc1`, “inactive”.

With `Cc1nn(C)c2c1c(C(F)(F)F)cc(=O)n2C(C)C(=O)NCc1ccc(Cl)cc1` (configuration not stated), the Potency entry was “inactive”. As to `Cc1ccc(NS(=O)(=O)c2cccc(C(=O)N(C)C(C)c3nc4ccccc4s3)c2)cc1` (configuration not stated), the Potency result was “inactive”. Turning to `O=S(=O)(c1ccc2nc(N3CCN(c4cccc(Cl)c4)CC3)ccc2c1)N1CCCCC1`, the Potency result is “inactive”. Under `C[C@@H](NC(=O)c1cccnc1)c1c(-c2ccc(F)cc2)noc1C(=O)O` stands 39.8 µM (active). `COc1ccccc1Oc1coc2cc(OCc3ccc(Cl)cc3)ccc2c1=O`: the Potency entry is “inactive”. On to `O=C(c1cc(-c2cccs2)on1)N1CCCC1c1ccccc1F` (configuration not stated), for which the Potency result is “inactive”. For `CCOC(=O)c1c(S(=O)(=O)N2CCCC2)nn(C)c1C`, the Potency was 14.1 µM (active). With `CCOC(=O)c1cn[nH]c1S(=O)(=O)N1CCCC(C)C1` (configuration not stated), the Potency was 11.2 µM (active).

Consider `COc1c(I)cc(Br)cc1/C=C/C(=O)O`, for which the Potency entry was “inactive”. Under `COc1cccc(-c2nc(SCC(=O)Nc3nccs3)c(-c3ccc(Cl)cc3)[nH]2)c1` stands “inactive”; under `COc1ccc(-c2nc3ccncc3[nH]2)cc1`, “inactive”. Turning to `Cc1cc(O)c(NC(=O)c2ccc(C)c([N+](=O)[O-])c2)cc1C`, the Potency entry was “inactive”. Under `CCCn1c(-n2nc(C)cc2C)nc2c1c(=O)n(CCN1CCCCC1)c(=O)n2C` stands “inactive”. With `CC(NC(=O)Cn1nc(C(N)=O)c2ccccc2c1=O)c1ccccc1` (configuration not stated), the Potency is 35.5 µM (active). On to `O=C(OCc1cc(Cl)c2c(c1)OCCCO2)C12CC3CC(CC(Cl)(C3)C1)C2`, for which the Potency result was “inactive”. Regarding `COc1ccc(S(=O)(=O)N2CCN(Cc3ncc(-c4ccc(F)cc4)o3)CC2)cc1`, the Potency result was “inactive”. For the molecule `O=C(NC(=S)NC1CCCCC1)c1ccc(Cl)cc1`, the Potency was 2.82 µM (active). As to `CCOc1cc2[nH]c(=S)n(Cc3ccc(C(=O)N4CCN(C)CC4)cc3)c(=O)c2cc1OCC`, the Potency result is “inactive”. As to `COc1ccccc1CCNS(=O)(=O)c1ccc(N2C(=O)C(C)(C)CS2(=O)=O)cc1`, the Potency result is “inactive”. Regarding `CCC(CC)C(=O)Nc1ccc(S(=O)(=O)Nc2nccs2)cc1`, the Potency result was “inactive”. Under `COCCNC(=O)COc1ccc2c(C)cc(=O)oc2c1` stands “inactive”; under `Cc1ccc(NC(=O)c2oc(=O)c3ccccc3c2-c2ccccc2)c(C)c1`, “inactive”. For the molecule `O=C(CSc1ncnc2sccc12)c1ccc2c(c1)OCCCO2`, the Potency entry was “inactive”.
